# Laboratory results published in the supplement of paper PMC8728848.
# The entries come from a sample that favours the strongest signals as a whole.
# B1: Gal 1 (Mus musculus), P16045 (protein)
# chain: MACGLVASNLNLKPGECLKVRGEVASDAKSFVLNLGKDSNNLCLHFNPRFNAHGDANTIVCNTKEDGTWGTEHREPAFPFQPGSITEVCITFDQADLTIKLPDGHEFKFPNRLNMEAINYMAADGDFKIKCVAFE
# Columns and labels:
# Experiment in all cases: glycan array binding signal (z-score within array); higher = stronger binding
# Conditions in all cases: glycan notation: IUPAC condensed, linker removed
# [1] = target: Fuc(a1-2)Gal(b1-3)GlcNAc(b1-2)Man(a1-3)[Fuc(a1-2)Gal(b1-3)GlcNAc(b1-2)Man(a1-6)]Man(b1-4)GlcNAc(b1-4)GlcNAc
# Procedure, shortened: (§1)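 Arrays were curated from the Consortium for Functional Glycomics database, 3228 in total, and kept only where the protein sequence was available. Binding is expressed as a within-array Z-score. This score was averaged across arrays of the same protein sequence at different concentrations or buffers and across linkers, and negative values can be read as non-binding.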
# [2] = target: Fuc(a1-2)Gal(b1-3)GlcNAc(b1-3)Gal(b1-4)Glc
# Procedure, shortened: as §1
# Fuc(a1-2)Gal(b1-4)GlcNAc = target: Fuc(a1-2)Gal(b1-4)GlcNAc
# Procedure, shortened: as §1
# [3] = target: Fuc(a1-2)Gal(b1-4)GlcNAc(b1-2)[Fuc(a1-2)Gal(b1-4)GlcNAc(b1-4)]Man(a1-3)[Fuc(a1-2)Gal(b1-4)GlcNAc(b1-2)Man(a1-6)]Man(b1-4)GlcNAc(b1-4)GlcNAc
# Procedure, shortened: as §1
# [4] = target: Fuc(a1-2)Gal6S(b1-3)GlcNAc
# Procedure, shortened: as §1
# Fuc(a1-2)[Gal(a1-3)]Gal = target: Fuc(a1-2)[Gal(a1-3)]Gal
# Procedure, shortened: as §1
# [5] = target: Fuc(a1-2)[Gal(a1-3)]Gal(b1-3)GalNAc
# Procedure, shortened: as §1
# [6] = target: Fuc(a1-2)[Gal(a1-3)]Gal(b1-4)GlcNAc(b1-2)Man(a1-3)[Fuc(a1-2)[Gal(a1-3)]Gal(b1-4)GlcNAc(b1-2)Man(a1-6)]Man(b1-4)GlcNAc(b1-4)[Fuc(a1-6)]GlcNAc
# Procedure, shortened: as §1
# [7] = target: Fuc(a1-2)[Gal(a1-3)]Gal(b1-4)GlcNAc(b1-6)GalNAc
# Procedure, shortened: as §1
# [8] = target: Fuc(a1-2)[Gal(a1-3)]Gal(b1-4)[Fuc(a1-3)]Glc
# Procedure, shortened: as §1
# [9] = target: Fuc(a1-2)[Gal(a1-3)]Gal(b1-4)[Fuc(a1-3)]GlcNAc(b1-3)GalNAc
# Procedure, shortened: as §1
# [10] = target: Fuc(a1-2)[GalNAc(a1-3)]Gal(b1-3)GlcNAc
# Procedure, shortened: as §1
# [11] = target: Fuc(a1-3)[Gal(b1-4)]GlcNAc(b1-2)Man
# Procedure, shortened: as §1
# [12] = target: Fuc(a1-3)[Gal(b1-4)]GlcNAc(b1-3)Gal(b1-3)[Fuc(a1-4)]GlcNAc
# Procedure, shortened: as §1
# [13] = target: Fuc(a1-3)[Gal(b1-4)]GlcNAc(b1-3)GalNAc
# Procedure, shortened: as §1
# [14] = target: Fuc(a1-3)[GalNAc(b1-4)]GlcNAc
# Procedure, shortened: as §1
# [15] = target: Gal(a1-3)Gal(b1-3)GlcNAc(b1-3)GalNAc
# Procedure, shortened: as §1
# [16] = target: Gal(a1-3)Gal(b1-4)GlcNAc(b1-2)Man(a1-3)[Gal(a1-3)Gal(b1-4)GlcNAc(b1-2)Man(a1-6)]Man(b1-4)GlcNAc(b1-4)GlcNAc
# Procedure, shortened: as §1
# Gal(a1-3)GalNAc = target: Gal(a1-3)GalNAc
# Procedure, shortened: as §1
# Gal(a1-4)Gal(b1-4)Glc = target: Gal(a1-4)Gal(b1-4)Glc
# Procedure, shortened: as §1
# Gal(b1-2)Gal = target: Gal(b1-2)Gal
# Procedure, shortened: as §1
# Gal(b1-3)Gal(b1-4)GlcNAc = target: Gal(b1-3)Gal(b1-4)GlcNAc
# Procedure, shortened: as §1
# [17] = target: Gal(b1-3)GalNAc(a1-3)[Fuc(a1-2)]Gal(b1-4)Glc
# Procedure, shortened: as §1
# Gal(b1-3)GlcNAc(b1-2)Man = target: Gal(b1-3)GlcNAc(b1-2)Man
# Procedure, shortened: as §1
# [18] = target: Gal(b1-3)GlcNAc(b1-3)Gal(b1-4)GlcNAc(b1-3)Gal(b1-4)GlcNAc(b1-2)[Gal(b1-3)GlcNAc(b1-3)Gal(b1-4)GlcNAc(b1-3)Gal(b1-4)GlcNAc(b1-6)]Man(a1-6)[Gal(b1-3)GlcNAc(b1-3)Gal(b1-4)GlcNAc(b1-3)Gal(b1-4)GlcNAc(b1-2)Man(a1-3)]Man(b1-4)GlcNAc(b1-4)[Fuc(a1-6)]GlcNAc
# Procedure, shortened: as §1
# [19] = target: Gal(b1-3)[Neu5Ac(a2-6)]GlcNAc(b1-6)Gal(b1-4)Glc
# Procedure, shortened: as §1
# Gal(b1-4)GlcNAc(b1-2)Man = target: Gal(b1-4)GlcNAc(b1-2)Man
# Procedure, shortened: as §1
# [20] = target: Gal(b1-4)GlcNAc(b1-2)[Gal(b1-4)GlcNAc(b1-4)]Man(a1-3)[GlcNAc(b1-4)][Gal(b1-4)GlcNAc(b1-2)Man(a1-6)]Man(b1-4)GlcNAc(b1-4)GlcNAc
# Procedure, shortened: as §1
# [21] = target: Gal(b1-4)GlcNAc(b1-3)Gal(b1-4)GlcNAc(b1-2)[Gal(b1-4)GlcNAc(b1-3)Gal(b1-4)GlcNAc(b1-6)]Man(a1-6)[Gal(b1-4)GlcNAc(b1-3)Gal(b1-4)GlcNAc(b1-2)Man(a1-3)]Man(b1-4)GlcNAc(b1-4)[Fuc(a1-6)]GlcNAc
# Procedure, shortened: as §1
# [22] = target: Gal(b1-4)GlcNAc(b1-3)Gal(b1-4)GlcNAc(b1-3)Gal(b1-4)GlcNAc(b1-2)Man(a1-3)[Gal(b1-4)GlcNAc(b1-3)Gal(b1-4)GlcNAc(b1-3)Gal(b1-4)GlcNAc(b1-2)Man(a1-6)]Man(b1-4)GlcNAc(b1-4)GlcNAc
# Procedure, shortened: as §1
binder,measurement,setting,value
B1,glycan array binding signal (z-score),[1],0.069
same,glycan array binding signal (z-score),[2],-0.229
same,glycan array binding signal (z-score),Fuc(a1-2)Gal(b1-4)GlcNAc,-0.279
same,glycan array binding signal (z-score),[3],0.547
same,glycan array binding signal (z-score),[4],-0.468
same,glycan array binding signal (z-score),Fuc(a1-2)[Gal(a1-3)]Gal,-0.365
same,glycan array binding signal (z-score),[5],-0.363
same,glycan array binding signal (z-score),[6],0.008
same,glycan array binding signal (z-score),[7],-0.106
same,glycan array binding signal (z-score),[8],-0.455
same,glycan array binding signal (z-score),[9],-0.325
same,glycan array binding signal (z-score),[10],-0.394
same,glycan array binding signal (z-score),[11],-0.075
same,glycan array binding signal (z-score),[12],-0.064
same,glycan array binding signal (z-score),[13],-0.264
same,glycan array binding signal (z-score),[14],-0.277
same,glycan array binding signal (z-score),[15],-0.23
same,glycan array binding signal (z-score),[16],4.96
same,glycan array binding signal (z-score),Gal(a1-3)GalNAc,-0.186
same,glycan array binding signal (z-score),Gal(a1-4)Gal(b1-4)Glc,-0.376
same,glycan array binding signal (z-score),Gal(b1-2)Gal,0.468
same,glycan array binding signal (z-score),Gal(b1-3)Gal(b1-4)GlcNAc,-0.195
same,glycan array binding signal (z-score),[17],-0.41
same,glycan array binding signal (z-score),Gal(b1-3)GlcNAc(b1-2)Man,-0.113
same,glycan array binding signal (z-score),[18],2.97
same,glycan array binding signal (z-score),[19],-0.078
same,glycan array binding signal (z-score),Gal(b1-4)GlcNAc(b1-2)Man,-0.253
same,glycan array binding signal (z-score),[20],0.891
same,glycan array binding signal (z-score),[21],3.02
same,glycan array binding signal (z-score),[22],2.85
